Experimental findings from PubChem BioAssay (NCI) are described below.

Test systems include DU-145 prostate; K-562 leukemia; MALME-3M melanoma; MDA-MB-231 breast; RXF 393 renal; SF-268 CNS; SF-295 CNS; SF-539 CNS; UACC-257 melanoma; M14 melanoma; HCT-15 colon; HT29 colon; SNB-75 CNS; SNB-19 CNS; U251 CNS; PC-3 prostate; SK-MEL-5 melanoma; UACC-62 melanoma; LOX IMVI melanoma; SK-MEL-28 melanoma.
What all share (assay): NCI-60 one-dose screen, 48 h (100 = growth as untreated, 0 = no growth, -100 = all killed)
Holding throughout (conditions): 10 µM unless noted

The structures appear in SMILES notation. Compounds without any hit were thinned out: in the full panel of roughly 83,000, 20% have a hit.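 Cells were grown in 96-well plates and exposed to the test compound at a single concentration for 48 hours; results are reported as percent growth, with values below 10 considered active.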 Values without a mark were called inactive. Calls of active or inactive are those of the source.

With `COc1ccc(N2CCC(=S)NC2=S)cc1`, the growth with DU-145 prostate was 108%; with K-562 leukemia it was 100%; with MALME-3M melanoma, 101%; in the assay on MDA-MB-231 breast it was 103%; in the assay with RXF 393 renal, 119%; with SF-268 CNS, 94.2%. The growth in the assay on SF-295 CNS is 101%; in the assay with SF-539 CNS, 99.9%; in the assay with UACC-257 melanoma it was 102%; in the assay on M14 melanoma it was 109%; with HCT-15 colon it was 101%; in the assay on HT29 colon it was 104%. In addition, the growth with SNB-75 CNS is 71.6%; with SNB-19 CNS, 94.5%; in the assay with U251 CNS it was 101%; in the assay with PC-3 prostate, 107%; in the assay on SK-MEL-5 melanoma, 98.2%; in the assay with UACC-62 melanoma, 90.3%. The growth is 95.3% with LOX IMVI melanoma and 113% in the assay on SK-MEL-28 melanoma.

With `CCn1c(-c2cc3c([nH]c4ccccc43)c(-c3cccc(O)c3)n2)n[nH]c1=S`, the growth in the assay with DU-145 prostate is 62.3%; with K-562 leukemia, 14.3%; in the assay with MALME-3M melanoma it was 51%; in the assay with MDA-MB-231 breast it was 46.9%; in the assay on RXF 393 renal, 8.59% (active); in the assay on SF-268 CNS, 48.3%. Also, the growth is 36.8% in the assay with SF-295 CNS; 30% with SF-539 CNS; 41% with UACC-257 melanoma; 18.1% in the assay with M14 melanoma; 50.2% in the assay on HCT-15 colon; -19.4% (active) in the assay with HT29 colon. Further, the growth in the assay with SNB-75 CNS was 22.2%; with SNB-19 CNS, 62.6%; with U251 CNS, 23.8%; in the assay with PC-3 prostate, 34.1%; in the assay on SK-MEL-5 melanoma it was -1.38% (active); in the assay on UACC-62 melanoma, 43.6%. Further, the figures for the growth with LOX IMVI melanoma and with SK-MEL-28 melanoma were 32.5% and 53.6%, respectively.

In the case of `Cc1ccc(/C=C(\C#N)n2nnc3cc(F)c(F)cc32)cc1`, the growth with DU-145 prostate is -3.37% (active); with K-562 leukemia it was 4.34% (active); in the assay with MALME-3M melanoma, 33%; with MDA-MB-231 breast, 12%; in the assay with RXF 393 renal it was -0.406% (active); in the assay with SF-268 CNS, 23.4%. For the same molecule, the growth is 36.6% with SF-295 CNS; -25.5% (active) in the assay with SF-539 CNS; 38% in the assay with UACC-257 melanoma; -27.7% (active) with M14 melanoma; 14.6% with HCT-15 colon; 5.95% (active) in the assay on HT29 colon. Further, the growth was -15.2% (active) with SNB-75 CNS; 31.9% in the assay on SNB-19 CNS; 24.4% with U251 CNS; 21.3% with PC-3 prostate; 16.4% in the assay on SK-MEL-5 melanoma; 34.7% in the assay on UACC-62 melanoma. The values for the growth in the assay on LOX IMVI melanoma and with SK-MEL-28 melanoma were -17.6% (active) and 39.5%, respectively.

Regarding `COc1cc(-c2nc3c(ncc4ccc(=O)n(-c5ccccc5)c43)s2)cc(OC)c1OC`, the growth in the assay with DU-145 prostate was 80.2%; in the assay with K-562 leukemia, 90.5%; with MALME-3M melanoma, 65.4%; in the assay with MDA-MB-231 breast, 64.1%; in the assay with RXF 393 renal it was 48.2%; in the assay with SF-268 CNS, 69.1%. The growth in the assay with SF-295 CNS was 90.4%; with SF-539 CNS, 57.4%; in the assay on UACC-257 melanoma, 101%; in the assay with M14 melanoma, 87.6%; in the assay on HCT-15 colon, 78.6%; in the assay on HT29 colon, 84.2%. Also, the growth is 56% in the assay with SNB-75 CNS; 86.1% in the assay on SNB-19 CNS; 80.3% in the assay on U251 CNS; 56.9% with PC-3 prostate; 68.5% in the assay with SK-MEL-5 melanoma; 78.7% with UACC-62 melanoma. The values for the growth with LOX IMVI melanoma and with SK-MEL-28 melanoma were 58.4% and 78.3%, respectively.

Turning to `Cc1ccc(-c2nc3nc(-c4ccccc4)nc(N4CCCN(S(C)(=O)=O)CC4)c3o2)cc1`, the growth is 57.1% with DU-145 prostate; 84.5% in the assay with K-562 leukemia; 55.5% in the assay with MALME-3M melanoma; 73.5% in the assay on MDA-MB-231 breast; 19.4% in the assay on RXF 393 renal; 76% with SF-268 CNS. In addition, the growth with SF-295 CNS is 87.4%; in the assay on SF-539 CNS, 30.7%; in the assay with UACC-257 melanoma it was 75.4%; in the assay with M14 melanoma, 70.9%; with HCT-15 colon it was 73.3%; with HT29 colon, 58.4%. In addition, the growth was 17.4% in the assay with SNB-75 CNS; 86.5% with SNB-19 CNS; 69.7% in the assay with U251 CNS; 68.3% with PC-3 prostate; 89.4% in the assay on SK-MEL-5 melanoma; 81.7% with UACC-62 melanoma. Also, the growth was 71.7% in the assay on LOX IMVI melanoma and 70.9% in the assay on SK-MEL-28 melanoma.

In the case of `O=C(NC(Cc1nnc2n(Cc3ccccc3)c(=O)c3c4c(sc3n12)CCCC4)c1ccccc1)c1ccccc1` (stereo not given), the growth with DU-145 prostate was 115%; in the assay on K-562 leukemia, 91%; in the assay with MALME-3M melanoma, 103%; with MDA-MB-231 breast, 94%; with RXF 393 renal it was 79.4%; in the assay with SF-268 CNS it was 89.5%. Moreover, the growth in the assay with SF-295 CNS was 108%; in the assay on SF-539 CNS it was 111%; with UACC-257 melanoma it was 101%; in the assay on M14 melanoma, 86.9%; with HCT-15 colon, 138%; in the assay on HT29 colon, 106%. Moreover, the growth is 81.3% with SNB-75 CNS; 99.1% with SNB-19 CNS; 111% with U251 CNS; 96.7% with PC-3 prostate; 96.1% in the assay on SK-MEL-5 melanoma; 85.9% with UACC-62 melanoma. In addition, the growth in the assay with LOX IMVI melanoma was 109%; in the assay with SK-MEL-28 melanoma, 110%.

With `O=C(N/N=C\c1cccc([N+](=O)[O-])c1)N/N=C/c1cccc([N+](=O)[O-])c1`, the growth in the assay with DU-145 prostate is 116%; in the assay with K-562 leukemia it was 99.4%; with MALME-3M melanoma, 109%; in the assay with MDA-MB-231 breast, 100%; in the assay with RXF 393 renal it was 106%; with SF-268 CNS, 102%. Further, the growth in the assay with SF-295 CNS is 106%; in the assay with SF-539 CNS it was 111%; in the assay with UACC-257 melanoma, 97.4%; in the assay with M14 melanoma, 113%; in the assay on HCT-15 colon it was 109%; in the assay on HT29 colon, 114%. Further, the growth in the assay with SNB-75 CNS is 88.8%; in the assay with SNB-19 CNS it was 100%; with U251 CNS, 97.3%; with PC-3 prostate, 91.5%; with SK-MEL-5 melanoma, 95.9%; with UACC-62 melanoma, 92.5%. For the same molecule, the figures for the growth with LOX IMVI melanoma and with SK-MEL-28 melanoma were 103% and 110%, respectively.

As to `COc1ccc(Cn2cc3c(c2-c2ccccc2)CCc2cnoc2-3)cc1`, the growth with DU-145 prostate was -4.72% (active); in the assay with K-562 leukemia, 13.7%; with MALME-3M melanoma it was 70.2%; with MDA-MB-231 breast it was 10.4%; with RXF 393 renal it was 24.8%; in the assay on SF-268 CNS, 16%. In addition, the growth in the assay on SF-295 CNS is 23.2%; with SF-539 CNS, -12.8% (active); in the assay on UACC-257 melanoma, 78.8%; with M14 melanoma it was 16.8%; in the assay on HCT-15 colon, 16.7%; in the assay with HT29 colon, 11.7%. Further, the growth with SNB-75 CNS was 44.2%; with SNB-19 CNS, 39.8%; with U251 CNS, 29.4%; with PC-3 prostate it was 27.4%; in the assay on SK-MEL-5 melanoma, -10% (active); with UACC-62 melanoma, 24%. Further, the growth was 29.6% with LOX IMVI melanoma and 56.4% in the assay with SK-MEL-28 melanoma.
